Experimental data taken from the supplement of paper PMC11060735.
Several values for one entry are separate records, joined by “and”; a condition that tells them apart may be missing. Identical values can stand only once. Counter-ions that a name gives are not always drawn. The campaign covered roughly 1,800 compounds. About 50 (3%) showed activity. The full list was thinned out, with actives kept by preference. Values without a mark were called inactive.

test system: mouse p16Ink4a+/- lung fibroblasts (INKBRITE, bleomycin-injured); assay: percentage of GFP+ (p16Ink4a+) fibroblasts among all cells in well; higher = less depletion of p16Ink4a+ cells, active = 20 or less; conditions: 1 µM; 3 days

SMILES	percentage of GFP+
CC(C)[C@H](C(=O)Nc1ccc(C(=O)NO)cc1)c1ccccc1	9.62% (active)
C=CCc1cc(OC)c(O)c(C(=O)NCCO)c1 [Alibendol]	42.5%
CS(=O)(=O)N1CCN(Cc2cc3nc(-c4cccc5[nH]ncc45)nc(N4CCOCC4)c3s2)CC1	36.8%
CN(C)CCN(Cc1ccccc1)c1ccccn1 [Tripelennamine]	45.6%
Cc1cc(C)c(CNC(=O)c2cc(-c3ccc(CN4CCOCC4)cc3)cc3c2cnn3C2CCCC2)c(O)n1	49.7%
O=C(O)CCNC(=O)c1ccccc1 [Betamipron]	46%
Cc1cc(C2CCCCC2)n(O)c(=O)c1 [Ciclopirox]	29.6% and 35.5%
NC(=S)N/N=C/c1ncccc1N [Triapine]	17.4% (active)
c1coc(CNc2ncnc3[nH]cnc23)c1 [Kinetin]	41.6%
Cn1cc(C2=C(c3cn(CCCSC(=N)N)c4ccccc34)C(=O)NC2=O)c2ccccc21	58.4%
CC(=O)c1cc([N+](=O)[O-])c(Sc2cccc(Cl)c2Cl)s1	41.2%
CCN(c1cc(-c2ccc(CN3CCOCC3)cc2)cc(C(=O)NCc2c(C)cc(C)nc2O)c1C)C1CCOCC1	54.5%
O=C(Nc1cc(C(F)(F)F)cc(C(F)(F)F)c1)c1cc(Cl)ccc1O	42.4%
CC(C)(C)C(=O)OCOP(=O)(COCCn1cnc2c(N)ncnc21)OCOC(=O)C(C)(C)C [Adefovir Dipivoxil]	19.4% (active)
CCNC(=O)c1noc(-c2cc(C(C)C)c(O)cc2O)c1-c1ccc(CN2CCOCC2)cc1 [Luminespib (NVP-AUY922)]	6.33% (active)
CC(=O)O[C@H]1C[C@@H]2CC[C@@H]3[C@H](CC[C@@]4(C)[C@H]3C[C@H]([N+]3(C)CCCCC3)[C@@H]4OC(C)=O)[C@@]2(C)C[C@@H]1N1CCCCC1 [Vecuronium]	47%
C=CC1=C(C(=O)O)N2C(=O)[C@@H](NC(=O)/C(=N\O)c3csc(N)n3)[C@H]2SC1 [Cefdinir]	49.9%
CC[C@@H](C)Nc1cc(C(=O)NC2CC3CCC(C2)N3c2ccc(C(=O)C3CC3)cn2)c(C)cc1C(N)=O (some centres not stated)	5.49% (active)
COc1ccc(NS(=O)(=O)c2sc3ccc(Cl)cc3c2C)cc1N1CCNCC1	59.1%

SMILES	percentage of GFP+
Cc1cccc(C)c1OCC(C)N (configuration not stated) [Mexiletine]	46%
CN(C)c1ccc(C(=O)NCCCCCCC(=O)NO)cc1	30.4%
CC(C)OC(=O)OCOP(=O)(CO[C@H](C)Cn1cnc2c(N)ncnc21)OCOC(=O)OC(C)C [Tenofovir Disoproxil]	37.9%
COc1ccc2[nH]c(S(=O)Cc3ncc(C)c(OC)c3C)nc2c1 (configuration not stated) [Esomeprazole; Omeprazole]	43.4% and 32.8%
CC(C)c1c(C(=O)Nc2ccccc2)c(-c2ccccc2)c(-c2ccc(F)cc2)n1CC[C@@H](O)C[C@@H](O)CC(=O)O [Atorvastatin]	41.6%
CCn1cc(C(=O)O)c(=O)c2cc(F)c(N3CCNC(C)C3)c(F)c21 (configuration not stated) [Lomefloxacin]	44%
CC(C)(C)c1ccc(C(=O)CCCN2CCC(OC(c3ccccc3)c3ccccc3)CC2)cc1 [Ebastine]	56.5%
O=NO [Sodium Nitrite]	52.2%
N#CC[C@H](C1CCCC1)n1cc(-c2ncnc3[nH]ccc23)cn1 [Ruxolitinib]	44.6%
CC(C)c1cc(-c2nnc(O)n2-c2ccc3c(ccn3C)c2)c(O)cc1O [Ganetespib]	4.48% (active)
Nc1nccc(Oc2ccc(NC(=O)c3cncc(-c4ccc(F)cc4)c3O)cc2F)c1Cl	49.5%
CNCC[C@H](Oc1cccc2ccccc12)c1cccs1 [Duloxetine]	33.8%
N#Cc1ccc2[nH]c(O)c(-c3ccc(CN4CCOCC4)cn3)c2c1	40.8%
CC(=O)C1=C(O)C=C2Oc3c(C(C)=O)c(O)c(C)c(O)c3[C@]2(C)C1=O [(+)-Usniacin]	45.5%
CC1(C)CCC(C)(C)c2cc(NC(=O)c3ccc(C(=O)O)cc3)ccc21 [Tamibarotene]	28.2%
COc1ccc(CNC(=O)Nc2ncc([N+](=O)[O-])s2)cc1 [N-(4-Methoxybenzyl)-N'-(5-Nitro-1,3-Thiazol-2-Yl)Urea]	43.1%
CN1CCc2c(c3ccccc3n2Cc2ccc(C(=O)NO)cc2)C1 [Tubastatin A HCl]	53.9% and 45%
C#Cc1cccc(Nc2ncnc3cc(OC)c(OCCCCCCC(=O)NO)cc23)c1	37.4%
